# The list is not random: actives were taken first. Their share in the collection is about 7.1%.
# p53 reactivation: mutant p53 re-activation in reporter cells; 0.063% of 320,000 active; Potency, µM (highest dose often 92.2 µM), for inactives: at the highest dose activity change, positive = activation, usual class: activators; AID 504706; H1299 p53-A138V BP100-luciferase reporter, luminescence, 24 h; further: % of control where 0% means no effect; nearly all actives have a fitted effect of over 45% in size
#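 p53-null H1299 cells stably carrying temperature-sensitive p53-A138V and a BP100-luciferase reporter were pinned with compounds (4-point, 1:5 series) and held 24 hrs at 37 deg C. Luminescence was read 10 min after detection reagent.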
# AT treatment: potential ataxia-telangiectasia treatments restoring KAP-1 phosphorylation; F2112 A-T fibroblasts, KAP-1 phosphorylation AlphaLISA; neocarzinostatin DNA damage 30 min before lysis; AID 485349; 0.19% of 320,000 active; Potency, µM (series often up to 57.5 µM), for the others: top-dose activation, most hits filed as activators; further: % of control where 0% means no effect; nearly all actives have a fitted effect of over 45% in size
#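 hTERT-immortalized A-T patient fibroblasts (F2112), 500 cells/well in OPTI-MEM, 1% FBS, got compounds for 60 min, then NCS for 30 min at 37C. Lysates were then assayed for phospho-KAP-1 by AlphaLISA (anti-pKAP1 donor, anti-KAP1 acceptor beads), 6 hr at 25C.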
# ELG1 genotox: genotoxicity induction in ELG1-luciferase HEK293T cells; HEK293T ELG1-luciferase reporter, luminescence, 16 h; Potency, µM (series often up to 46 µM), inactives show at the top dose activity change, positive = activation, hits mostly activators; 1.3% of 330,000 active; further: % of control where 0% means no effect; nearly all actives have a fitted effect of over 60% in size
#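 After overnight (16 hr) compound treatment at 37 °C, ELG1-luciferase HEK293T cells were lysed with ONE-Glo; luminescence quantified 30 min later at room temperature.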
# ELG1 repair inh: ELG1-dependent DNA repair inhibition; HEK293T ELG1-luciferase reporter, luminescence, 16 h; DNA damage induced by 5-fluorouridine; Potency, µM (top dose mostly 46.1 µM), for inactives: at the top dose activity change, negative = inhibition, actives largely listed as inhibitors; 2.3% of 330,000 active; AID 504467; further: on the % scale 0 is the no-effect control and ±100 the full control effect; nearly all actives have a fitted effect of over 55% in size
#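 DMSO vehicle served as the neutral condition. Each well held 2,000 cells given 5-fluorouridine plus compound; after 16 hr at 37 °C/5% CO2, ONE-Glo was added and luciferase measured 30 min later.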
# SW480 rereplic: inducers of DNA re-replication in SW480 colon cancer cells; 1.8% of 340,000 active; SW480 DNA re-replication, Hoechst DNA content imaging, 48 h; Potency, µM (titrated, usually from 46.1 µM), for inactives: at the top dose re-replication activation, usual class: activators; further: % of control where 0% means no effect; nearly all actives have a fitted effect of over 55% in size
#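 Treated cells incubate 48 hr (37 C, 5% CO2), are stained 40 min with Hoechst, and nuclear fluorescence is enumerated; a rise in nuclei with high DNA signal marks re-replication.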
# MCF10A rereplic: induces DNA re-replication in MCF 10a normal breast cells | MCF 10A DNA re-replication, Hoechst nuclear intensity, 48 h | Potency, µM (top dose mostly 46.1 µM), for the others: at the top dose activity, positive = re-replication, hits mostly activators | 2.9% of 350,000 active; further: % of control where 0% means no effect; nearly all actives have a fitted effect of over 50% in size
# * hit, by the source's call; ? = inconclusive; . = not tested or not shown. The call rests on the fitted dose curve; in most records, active means well fitted curve in the direction sought with a large enough effect; inconclusive means small, poorly fitted or top-dose-only effect, or another doubt; inactive means no such curve, though single readings can be large; an effect the other way counts as inactive or inconclusive. Potency means the concentration at half of the fitted maximal effect.
SMILES,p53 reactivation,AT treatment,ELG1 genotox,ELG1 repair inh,SW480 rereplic,MCF10A rereplic
C=CCN1C(=O)N(/C=C/C)c2cccc3cccc1c23,-7%,10%,0%,-4%,5%,21µM*
Cc1ccc(S(=O)(=O)Nc2cccc(C(=O)N3CCOCC3)c2)c(C)c1NS(C)(=O)=O,-25%,-7%,1%,8%,-6%,1%
CCOc1cc(/C=N/Nc2nc(-c3cccc(S(=O)(=O)N4CCCC4)c3)cs2)ccc1O,-3%,-11%,-10%,21µM*,3%,?
CCOC(=O)C1(Cc2cccc(OC)c2)CCCN(C(=O)c2cc(C)on2)C1 (stereo not given),?,1%,?,?,16%,-1%
COc1ccccc1CNC(=O)[C@H](CCSC)NC(=O)[C@@H]1Cc2ccccc2CN1,8%,-4%,-1%,-1%,7.3µM*,16%
Cc1ccc(-n2nnnc2SCC(=O)c2c(N)n(C3CC3)c(=O)[nH]c2=O)c(C)c1,-8%,3%,-3%,?,-7%,7%
CCOC(=O)c1c(CSc2ccsc2)n(C)c2cc(Br)c(O)c(CN(C)C)c12,0%,8.9µM*,-14%,-12%,13%,?
COC(=O)c1scc(S(=O)(=O)C(C)C)c1N/N=C(\C#N)C(=O)c1ccc(Cl)cc1,1%,0%,-18%,13µM*,0%,6%
CC(C)c1ccc(OCc2nc(-c3ccccn3)no2)c(Br)c1,51%,1%,?,?,-1%,15µM*
O/N=C/c1cn(-c2ccccc2)nc1-c1ccc2c(c1)OCCO2,-4%,8%,9%,?,26%,16%
CCN(CC)CCCC(C)NC(=O)c1c(NC(=O)c2ccccc2)sc2c1CCCC2 (stereo not given),.,8%,7%,-2%,?,4.6µM*
O=c1[nH]cnc2c1ncn2-c1ccc(N(CCO)CCO)cc1,.,.,.,.,-2%,-3%
COc1cc2c(cc1OC)C(c1ccc(SC)cc1)CC(=O)N2 (stereo not given),-2%,-7%,2%,-4%,-36%,4.6µM*
COc1cccc(/C=C(\CC(=O)O)c2nc3ccccc3s2)c1,0%,-1%,1%,13%,-2%,0%
Cc1cccn2c(NC(=O)c3ccccc3F)c(-c3ccccc3)nc12,-1%,17%,0%,-3%,-4%,1%
COc1cccc(C2c3cc4c(cc3OC(C)(N3CCCC3)C2C)OCO4)c1O (stereo not given),.,.,.,.,18µM*,?
CN(Cc1cnn(Cc2ccccc2)c1)C(=O)c1cccc(S(=O)(=O)N2CCOCC2)c1,15%,-8%,-1%,-21%,18µM*,?
COC(=O)N/N=C/c1cn(Cc2ccccc2Cl)c2ccccc12,-4%,10%,-1%,-14%,-1%,12%
Cc1ccc(Cn2c(O)c(N=NC(=S)Nc3ccccc3F)c3ccccc32)cc1,1%,-3%,-7%,5.2µM*,-170%,-10%
CCn1c(SCC(=O)Nc2ccc3c(c2)OCO3)nnc1C(C)C,?,7%,1%,0%,-26%,1%
O=[N+]([O-])c1cc(C(F)(F)F)ccc1NCCc1c[nH]c2ccccc12,40µM*,3%,-1%,?,15%,?
COc1ccc(NS(=O)(=O)c2cccc(C(=O)N3CCCC3)c2)cc1,-2%,.,-3%,-5%,-2%,8%
O=C(c1cc(-c2ccccc2Cl)on1)N1CCCC1,20%,-3%,?,?,-26%,-19%
